Data: PubChem BioAssay (NCI)
The panel holds about 79,000 compounds, 15% with a hit somewhere; the sample as a whole holds those more often. Calls of active or inactive are those of the source. Rule as the data show it: active = growth inhibition above about 70%; inactive = the rest.

Columns and labels:
[1] = NCI Yeast Anticancer Drug Screen. Data for the rad50 strain (AID 155);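 also: 0% = growth of vehicle-only cultures of the same strain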; conditions: S. cerevisiae rad50 strain growth inhibition; at 50.0 µM; stronger effect = higher value
How it was run: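 Compounds were tested on a yeast strain with an engineered DNA damage repair alteration; the reported value is growth inhibition normalised to vehicle treatment.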

[2] = NCI Yeast Anticancer Drug Screen. Data for the mec2-1 strain (AID 157); conditions: S. cerevisiae mec2-1 strain, at 50.0 µM, stronger effect = higher value
How it was run: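 Readout is yeast growth inhibition, normalised to vehicle-treated controls, in the mec2-1 strain exposed to compound.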

[3] = NCI Yeast Anticancer Drug Screen. Data for the sgs1 mgt1 strain (AID 161);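 also: 0% = growth of cultures given vehicle only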; conditions: S. cerevisiae sgs1 mgt1 strain, at 50.0 µM, stronger effect = higher value
How it was run: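 Compounds are added to genetically altered yeast, and growth is compared with cultures given vehicle alone to give percent inhibition.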

[4] = NCI Yeast Anticancer Drug Screen. Data for the cln2 rad14 strain (AID 165);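 also: 0% = growth equal to vehicle treated cultures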; conditions: S. cerevisiae cln2 rad14 strain, at 50.0 µM, stronger effect = higher value
How it was run: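 Relative to vehicle controls, growth inhibition of compound-treated cln2 rad14 yeast was recorded.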

[5] = NCI Yeast Anticancer Drug Screen. Data for the bub3 strain (AID 167); conditions: S. cerevisiae bub3 mutant strain, at 50.0 µM, stronger effect = higher value
How it was run: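 Growth of a checkpoint-deficient yeast mutant is measured after compound exposure. Values represent inhibition relative to vehicle.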

[6] = NCI Yeast Anticancer Drug Screen. Data for the mlh1 rad18 strain (AID 175); conditions: S. cerevisiae mlh1 rad18 strain growth inhibition; at 50.0 µM; stronger effect = higher value
How it was run: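 Test agents were incubated with a yeast strain of defined genotype (DNA damage repair defect). Inhibition of growth was derived by comparison with vehicle-exposed cultures.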

Measured: growth inhibition

CCOC(=O)CC1=Nc2ccccc2SC1
inactive: [1] -28.4% | [2] -31.2% | [3] -14.8% | [4] -12.8% | [5] -22.6% | [6] -28.6%

O=C(/C=C/c1ccc(Cl)c(Cl)c1)c1ccccc1
inactive: [1] -7.1% | [2] -52.9% | [3] -7.9% | [4] -16.9% | [5] 35% | [6] -59.4%

CCCCCCCCCCCCCCCCCCNC(=O)Nc1cc(C(C)C)ccc1C
inactive: [1] -13.3% | [2] -22.1% | [3] -14.8% | [4] -47.1% | [5] -2.7% | [6] -30.6%

O=C1N/C(=N\OCCc2ccccc2)CC(NOCCc2ccccc2)N1 (stereo unspecified)
inactive: [1] -0.2% | [2] 18.8% | [3] 2.25% | [4] -11.6% | [5] 40.5% | [6] 7.5%

S=c1nc[nH]c2c1CN(Cc1ccccc1)CC2
inactive: [1] -43.6% | [2] -2.25% | [3] 4.6% | [4] -23.4% | [5] -4.95% | [6] -6.8%

O=c1[nH]c2ccccc2c(O)c1/C=N/C(=S)NC1CCCCC1
inactive: [1] -14.6% | [2] -36.3% | [3] -7.55% | [4] 14.9% | [5] 3.45% | [6] 9.25%

O=S(=O)(O)c1ccc2c(N=Nc3cccc4ccccc34)c(O)c(S(=O)(=O)O)cc2c1
inactive: [1] -2.35% | [2] 4.9% | [3] -21.3% | [4] 41.2% | [5] -17.8% | [6] 23.1%

O=S(=O)(O)Cc1ccc(CS(=O)(=O)O)cc1
inactive: [1] 14.7% | [2] -2.1% | [3] -1.3% | [4] -56.4% | [5] -3.8% | [6] -17%

Oc1ccccc1C=Nc1ccc(I)cc1.Oc1ccccc1C=Nc1ccc(I)cc1.[Co]
inactive: [1] 15.8% | [2] 23.1% | [3] 18.6% | [4] 9.45% | [5] 17.6% | [6] 36.8%

CCOc1cc(C(=O)O)cc(OCC)n1
inactive: [1] -0.1% | [2] -9.45% | [3] 9.2% | [4] -29.4% | [5] 8.95% | [6] 3.05%

CCOC(C#CC(=O)C(C)C)OCC
inactive: [1] -17.2% | [2] 3.15% | [3] 0.85% | [4] 2.25% | [5] 27.4% | [6] 19.4%

CN=[N+]([O-])c1ccccc1
inactive: [1] 1.75% | [2] 17.9% | [3] 4.35% | [4] 15.2% | [5] 10.9% | [6] 1.6%

CC/C(=N/NC(=O)NN)c1ccc(Cl)cc1
inactive: [1] -2.2% | [2] 14.3% | [3] -1.2% | [4] -1.8% | [5] 22.6% | [6] 17.6%

COC(=O)c1ccc(Cn2ccc(=O)n(Cc3ccc(C(=O)OC)cc3)c2=O)cc1
inactive: [1] 63.2% | [2] 23.8% | [4] 30.6% | [5] 31.3% | [6] 43.1%
active: [3] 74.6%

C=CCOC(=O)CC(=O)OCC=C
inactive: [1] 0.6% | [2] 1.7% | [3] 0.35% | [4] -4% | [5] 3.05% | [6] -5.9%

N/N=C(/C(=O)Nc1cccc(Cl)c1)C(C(=O)c1ccc(O)cc1O)C1OC(=O)c2ccccc21 (stereo unspecified)
inactive: [1] -17.4% | [2] -14.3% | [3] -8.1% | [4] 0.85% | [5] 6.1% | [6] 20.1%

Cn1c(=O)c2[nH]c(=O)n(C)c2n(C)c1=O
inactive: [1] -5.35% | [2] 2.25% | [3] 12.6% | [4] -9.55% | [5] 16.5% | [6] 16.1%

O=C(Cc1ccccc1CC(=O)Oc1ccccc1)Oc1ccccc1
inactive: [1] 9.1% | [2] -3.9% | [3] 10.8% | [4] 5.2% | [5] 18.9% | [6] 5.75%

CN(C)c1ccccc1CN1CCCN(Cc2ccccc2N(C)C)C1c1ccncc1
inactive: [1] -16.3% | [2] -10.1% | [3] -12.3% | [4] -0.25% | [5] -16.2% | [6] -1.55%

O=C(O)C12CCCCC1CCCC2 (stereo unspecified)
inactive: [1] 11.4% | [2] 31.2% | [3] -6.25% | [4] 26.1% | [5] -0.75% | [6] 10.7%

O=C(Nc1ccccc1)C1(Cl)CCCCC1
inactive: [1] 11.7% | [2] -7.35% | [3] -8.7% | [4] -16.9% | [5] -4.7% | [6] 1.8%

CC(=O)OCCC(C)Nc1ccnc2cc(Cl)ccc12 (stereo unspecified)
inactive: [1] -11.7% | [2] -7.45% | [3] 6.35% | [4] 13.2% | [5] -3.75% | [6] 12.2%

CC(=NCCN=C(C)c1ccc(Br)cc1)c1ccc(Br)cc1
inactive: [1] 16.9% | [2] -6.95% | [3] -21.8% | [4] -2% | [5] 2.4% | [6] 1.1%

Cc1ccc(S(=O)(=O)O)c2c([N+](=O)[O-])cccc12
inactive: [1] -8.85% | [2] 6.75% | [3] -11.1% | [4] -32.4% | [5] -9.85% | [6] -22.6%

O=C1CC2(CCCC2)CC(=O)N1
inactive: [1] -11.2% | [2] -11.4% | [3] -15.6% | [4] -29.4% | [5] 6.4% | [6] -8.1%

Nc1nc2c(c(-c3ccc(Cl)cc3)n1)CN(CCCC(=O)O)C2=O
inactive: [1] -1.8% | [2] 13.9% | [3] 7.4% | [4] -0.15% | [5] 2.35% | [6] 10.7%

Fc1c(F)c(F)c(Nc2c(F)c(F)c3c(F)c(F)c(F)c(F)c3c2F)c(F)c1F
inactive: [1] 1.15% | [2] 49.7% | [3] -16.3% | [4] -62.9% | [5] 2.9% | [6] 0.95%

CC12CCC(=O)C=C1CCC1C2C(=O)CC2(C)C1CCC2(O)C(=O)Cn1c(=O)cc[nH]c1=O (stereo unspecified)
inactive: [1] 10.1% | [2] 7.75% | [3] 25.6% | [4] 11.8% | [5] 0.3% | [6] 7.65%

NC(=O)N/N=C(\Cc1nc2ccc(Cl)cc2[nH]c1=O)C(=O)Nc1ccc(Cl)cc1Cl
inactive: [1] 11.9% | [2] 11.8% | [3] 7.2% | [4] -30.1% | [5] -0.85% | [6] 15.2%

O=C(CN=C(CN(c1ccccc1)c1ccccc1)Oc1c(Cl)cc(Cl)cc1Cl)N1c2ccccc2Sc2ccccc21
inactive: [1] 4.75% | [2] -10.8% | [3] 36.5% | [4] -36.2% | [5] -14.7% | [6] 7.8%

C/C(=N\N(C)/C=N/S(C)(=O)=O)c1ccccc1
inactive: [1] 7.85% | [2] 9.5% | [3] 24.5% | [5] -2.9% | [6] -3.25%
active: [4] 74.5%

O=C(CCC(=O)OCC1CCCO1)OCC1CCCO1 (stereo unspecified)
inactive: [1] 1.15% | [2] 2.45% | [3] 4.7% | [4] 4.9% | [5] 5.75% | [6] -2.8%

Cc1ccc(-n2cnc3c(N/N=C4\SCC(=O)N4c4ccccc4)ncnc32)cc1
inactive: [1] 41.2% | [2] 17.6% | [3] 40.2% | [4] 15.1% | [5] 49.2% | [6] 35%

CCOC(=O)C1CC1OCc1ccccc1 (stereo unspecified)
inactive: [1] -0.2% | [2] 11.7% | [3] 4.9% | [4] -15.9% | [5] 4% | [6] 5.3%

CCCCN(CCCC)C(=Nc1ccccc1)N(CCCC)CCCC
inactive: [1] -13.2% | [2] -3.4% | [3] -23.8% | [4] 10% | [5] -38.9% | [6] -15.3%

N#CCCS(=O)(=O)O
inactive: [1] 29.1% | [2] 21.9% | [3] -6.9% | [4] 1.95% | [5] 15.9% | [6] 13.8%

COC(=O)C1=C(C(=O)OC)P2(C)(C)OC(c3ccccc3)CN2C1(c1ccccc1)c1ccccc1 (stereo unspecified)
inactive: [1] 18% | [2] 9.15% | [3] -2.4% | [4] -80% | [5] 0.3% | [6] 40.9%

CC(C)NP(=O)(OC1CC(C)(C)N(O)C(C)(C)C1)OC1CC(C)(C)N(O)C(C)(C)C1
inactive: [1] 26.1% | [2] 18.6% | [3] 13.4% | [4] -16.3% | [5] 2% | [6] 5.65%

N#CC(c1ccccc1)N(C(N)=O)c1ccccc1 (stereo unspecified)
inactive: [1] -3.15% | [2] 8.5% | [3] 8.05% | [4] -2.85% | [5] 6.4% | [6] 4.2%

N#Cc1cc(F)c(N)c(F)c1
inactive: [1] -2.25% | [2] 7.95% | [3] 2.2% | [4] 9.95% | [5] -0.35% | [6] 3.8%

CCOC(=O)c1nc2cc(C(F)(F)F)ccc2nc1Nc1ccc(OC)c(OC)c1
inactive: [1] -18.1% | [2] -6.15% | [3] -16.9% | [4] -12.4% | [5] -12.8% | [6] -14%
